Reference: PubChem BioAssay (NCI)
Compounds without any hit were thinned out: in the full panel of roughly 83,000, 20% have a hit.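 Assay: single dose, 48 h. Readout: percent growth (0 = no net growth; negative = cell death). Active: <10.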 Activity calls are given as the source filed them.

Legend:
Experiment in all cases: NCI-60 one-dose screen, 48 h (100 = growth as untreated, 0 = no growth, -100 = all killed)
Conditions in all cases: 10 µM unless noted
[1] = system: SK-MEL-2 melanoma
[2] = system: EKVX NSCLC
[3] = system: SN12C renal
[4] = system: UO-31 renal
[5] = system: TK-10 renal
[6] = system: ACHN renal
[7] = system: CAKI-1 renal
[8] = system: A498 renal
[9] = system: CCRF-CEM leukemia
[10] = system: MOLT-4 leukemia
[11] = system: SR leukemia
[12] = system: RPMI-8226 leukemia
[13] = system: OVCAR-8 ovarian
[14] = system: OVCAR-5 ovarian
[15] = system: OVCAR-4 ovarian
[16] = system: SK-OV-3 ovarian
[17] = system: IGROV1 ovarian
[18] = system: OVCAR-3 ovarian
[19] = system: HS 578T breast
[20] = system: NCI/ADR-RES ovarian

Measured: growth

Cn1cc(-c2nnc(N)nc2-c2c[nH]c3ccccc23)c2cccnc21
inactive: [1] 24.3% | [2] 62.3% | [3] 50.6% | [4] 48% | [5] 91.5% | [6] 56.9% | [7] 43.2% | [8] 86.4% | [9] 34.6% | [10] 26.7% | [11] 25.2% | [12] 43.5% | [13] 49.7% | [14] 77.8% | [15] 76.8% | [16] 64.6% | [17] 39.5% | [18] 25.9% | [19] 41.4% | [20] 76.3%

O=C1NC(=O)/C(=C/c2ccccc2OCc2cc3ccccc3nc2Cl)S1
inactive: [1] 88.6% | [2] 88% | [3] 81.4% | [4] 71.9% | [5] 97.7% | [6] 86.2% | [7] 82.3% | [8] 122% | [9] 53.9% | [10] 85.3% | [11] 105% | [12] 93.7% | [13] 68.4% | [14] 112% | [15] 88.2% | [16] 81.7% | [17] 91.5% | [18] 71.7% | [19] 28.8% | [20] 87.6%

CC(=O)Nc1ccc(C(=O)NC(=S)Nc2ccc(S(N)(=O)=O)cc2)cc1
inactive: [1] 97.1% | [2] 90.1% | [3] 91.7% | [4] 80.7% | [5] 89.1% | [6] 102% | [7] 87.9% | [8] 104% | [9] 100% | [10] 111% | [11] 105% | [12] 105% | [13] 94.6% | [14] 96.5% | [15] 84.9% | [16] 101% | [17] 92.3% | [18] 97.7% | [19] 94.5% | [20] 95.9%

CN1CCN(/C(=N\c2sc(-c3ccccc3)nc2-c2ccccc2)c2ccccc2)CC1
inactive: [1] 115% | [2] 81.3% | [3] 82.7% | [4] 82.4% | [5] 105% | [6] 95.3% | [7] 72.7% | [8] 122% | [9] 57.3% | [10] 40.9% | [11] 21.1% | [12] 34.6% | [13] 97.6% | [14] 70% | [15] 89.4% | [16] 105% | [17] 82.5% | [18] 111% | [19] 88.7% | [20] 90.4%

CC1(C)CC[C@]2(C(=O)O)CC[C@]3(C)C(=CCC4[C@@]5(C)C[C@@H](O)[C@@H]6OC(c7cccc(Br)c7)OC[C@@]6(C)C5CC[C@]43C)C2C1 (stereo not given in full)
inactive: [1] 65.8% | [2] 27.8% | [3] 46.3% | [4] 30.3% | [5] 35.4% | [6] 19.4% | [7] 39.4% | [8] 69.5% | [9] 27.5% | [10] 13.2% | [11] 30.6% | [12] 18.9% | [13] 40% | [14] 67.5% | [15] 52.4% | [16] 101% | [17] 66.7% | [18] 34.9% | [19] 65.3% | [20] 40.6%

Cc1ccc(NCC(=O)Cn2cc(COc3ccc(C=Nc4cnc5ccccc5c4)cc3)nn2)cc1
inactive: [1] 136% | [2] 106% | [3] 99.9% | [4] 90.1% | [5] 109% | [6] 107% | [7] 97% | [8] 124% | [9] 102% | [10] 108% | [11] 103% | [12] 110% | [13] 103% | [14] 107% | [15] 113% | [16] 98.4% | [17] 112% | [18] 139% | [19] 106% | [20] 113%

CCS(=O)(=O)N1CCCC(C(=O)Nc2nc3ccc(NC(=O)c4ccc(F)c(OC)c4F)cc3s2)C1 (stereo not given)
active: [10] 9.19%
inactive: [1] 61.1% | [2] 46.8% | [3] 83.7% | [4] 54.5% | [5] 83.8% | [6] 63.5% | [7] 57.6% | [8] 87.9% | [9] 29.5% | [11] 27.8% | [12] 30.4% | [13] 57.7% | [14] 101% | [15] 39.4% | [16] 70.2% | [17] 80.9% | [18] 62.3% | [19] 47.6% | [20] 52%

Cn1cc(-c2cc3nc(-c4cn(C)c5ncc(Br)cc45)cc(N)n3n2)c2cc(Cl)ccc21
active: [1] -76% | [2] -71.1% | [3] -87.9% | [4] -87.8% | [5] -94.9% | [6] -100% | [7] -71.7% | [8] -1.96% | [9] -37.4% | [10] -47.5% | [11] -28.1% | [12] -4.61% | [13] -54.4% | [14] -81.4% | [15] -59.4% | [16] -69.2% | [17] -73.1% | [18] -54.4% | [19] -36.1% | [20] -58.4%

COc1ccc2oc(=O)c(C3(C)NC(=O)c4c(/C=C/C(=O)OC(C)(C)C)cccc4N3)cc2c1 (stereo not given)
inactive: [2] 37.1% | [3] 40.6% | [4] 25% | [5] 56.7% | [6] 28.6% | [7] 39.9% | [8] 57.8% | [9] 32.1% | [10] 18.1% | [11] 26.2% | [12] 28.5% | [13] 37.9% | [14] 60.9% | [15] 41.5% | [16] 51.2% | [17] 41.6% | [18] 55.4% | [19] 60% | [20] 36.6%
active: [1] 7.6%

Cc1ccccc1[C@H]1C(C(=O)c2ccc(Cl)cc2)C2(N[C@@H]1c1ccccc1)C(=O)Nc1ccc(Br)cc12 (stereo not given in full)
active: [1] -11.2% | [3] -82.1% | [6] 7.11% | [9] 5.11% | [10] -2.55% | [11] -21.5% | [12] -10.5% | [13] 2.36% | [14] 5.07% | [18] -30.7% | [20] -55.1%
inactive: [2] 26.4% | [4] 14.1% | [5] 41.6% | [7] 23% | [8] 44.3% | [15] 14.6% | [16] 33.4% | [17] 13.4% | [19] 10.7%

Cc1ccc(C2=NN(c3nc(-c4cc5ccccc5oc4=O)cs3)C(c3ccc(C)cc3)C2)cc1 (stereo not given)
inactive: [1] 104% | [2] 93.6% | [3] 104% | [4] 68% | [5] 163% | [6] 102% | [7] 88.2% | [8] 127% | [9] 101% | [10] 98.5% | [11] 102% | [12] 98.6% | [13] 106% | [14] 126% | [15] 99.1% | [16] 80.3% | [17] 104% | [18] 109% | [19] 101% | [20] 101%

C=C1CCC2C3(C)COC(c4ccc(F)cc4)OC3CCC2(C)C1CC(O)C1=CCOC1=O (stereo not given)
inactive: [1] 19.9% | [2] 62.6% | [3] 32.1% | [4] 43.2% | [5] 96.6% | [6] 30.2% | [7] 53.3% | [8] 118% | [9] 21.4% | [10] 22.5% | [11] 21.6% | [12] 21.9% | [14] 51% | [15] 53.8% | [16] 98% | [17] 36.5% | [18] 63.4% | [19] 71%
active: [13] -2.76% | [20] 0.657%

O=C(c1ccccc1)c1ccc2nc(-c3ccc(F)cc3)[nH]c2c1
inactive: [1] 62.4% | [2] 80.9% | [3] 30.5% | [4] 91.1% | [5] 104% | [6] 57.1% | [7] 40.9% | [8] 90.7% | [9] 15.7% | [10] 27.6% | [11] 27.9% | [12] 43.1% | [13] 83.3% | [14] 41.5% | [15] 49.5% | [16] 74% | [17] 45.9% | [18] 32.6% | [19] 65.1% | [20] 58.3%

CC(=O)c1cccc(NC(=O)CCC(=O)NS(=O)(=O)c2ccc(C)cc2)c1
inactive: [1] 115% | [2] 99.5% | [3] 111% | [4] 92.5% | [5] 103% | [6] 105% | [7] 101% | [8] 137% | [9] 99% | [10] 107% | [11] 99.3% | [12] 99.8% | [13] 106% | [14] 110% | [15] 118% | [16] 99.6% | [17] 115% | [18] 128% | [19] 111% | [20] 112%

C#C[C@]1(O)CC[C@H]2[C@@H]3CC=C4c5sc(-c6ccc(O)c(O)c6)nc5CC[C@]4(C)[C@H]3CC[C@@]21C
active: [1] -97.9% | [2] -74.4% | [3] -89.5% | [4] -93.8% | [5] -44.9% | [6] -88.9% | [7] -51.2% | [8] -88.5% | [9] -27.9% | [10] -48% | [11] -25.7% | [12] -50.4% | [13] -77.3% | [14] -87% | [15] -68.1% | [16] -78.2% | [17] -67.4% | [18] -56.3% | [19] -32.6% | [20] -27.2%
